From PubChem
ELG1 genotox: qHTS screen for small molecules that induce genotoxicity in human embryonic kidney (HEK293T) cells expressing luciferase-tagged ELG1 | HEK293T ELG1-luciferase reporter, luminescence, 16 h | Potency, µM (top dose mostly 46 µM), for the others: at the highest dose activity change, positive = activation, most hits filed as activators | 330,000 tested, 1.3% active | AID 504466, 2011; note: % of control where 0% means no effect; nearly all actives have a fitted effect of over 60% in size
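Screening used a luciferase reporter fused to human ELG1 in HEK293T cells. Luminescence was read on a CCD plate imager after 16 hr exposure and 30 min ONE-Glo incubation.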
Luc counter: Counterscreen for Luciferase (Kinase-Glo TM) Inhibition. Kinase-Glo luciferase, ATP luminescence, 8 min. Potency, µM (doses to about 38.3 µM), inactives show at the highest dose activity change, negative = inhibition, most hits filed as inhibitors. Luciferin 4-monooxygenase (Photuris pensylvanica), Q27757. 200,000 tested, 0.28% active; note: % is set by controls: 0 for no effect and ±100 for the full control effect; nearly all actives have a fitted effect of over 60% in size
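Compounds were added to a substrate mix at pH 7.2 (50 mM imidazole, 10 uM ATP, within the enzyme's linear range), followed by Kinase-Glo detection reagent; luminescence was measured after 8 minutes at ambient temperature.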
NPC1 promoter act: qHTS Assay for NPC1 Promoter Activators | Huh7 NPC1 promoter luciferase reporter, 24 h | Potency, µM (doses to about 9.22 µM), for the others: top-dose activation, actives largely listed as activators | 320,000 tested, 2.4% active; note: % of control where 0% means no effect; nearly all actives have a fitted effect of over 60% in size
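In 1536-well qHTS, Huh7 cells harboring an NPC1 promoter–luciferase construct received compound for 24 h; activation was quantified by luminescence following luciferase reagent addition.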
Rab9 promoter act: qHTS Assay for Rab9 Promoter Activators; Huh7 Rab9 promoter-luciferase reporter, luminescence, 24 h; Potency, µM (highest dose often 9.22 µM), inactives show top-dose activation, negative = inhibition, hits mostly activators; 320,000 tested, 2.8% active; note: % of control where 0% means no effect; nearly all actives have a fitted effect of over 60% in size
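Using Huh7 cells stably transfected with Rab9 promoter–luciferase, compounds were incubated 24 h at 37 °C, 5% CO2; luciferase luminescence was read 10 min after reagent addition.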
SMN2 splice up: qHTS Assay for Enhancers of SMN2 Splice Variant Expression. HEK293 SMN2-luciferase splicing reporter, luminescence, 30-36 h. Potency, µM (highest dose often 46.1 µM), inactives show at the highest dose activity change, positive = activation, hits mostly activators. 210,000 tested, 2.8% active. AID 1458, 2008; note: % of control where 0% means no effect; nearly all actives have a fitted effect of over 55% in size
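HEK293 cells carry an SMN2 […]–luciferase reporter in which exon 7 inclusion puts luciferase in frame. Cells were plated 10-12 h before compound addition, then incubated 30-36 h at 37C. ONE-Glo luminescence was read; sodium butyrate at 4.5 mM final served as control.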
FLuc modulator: qHTS profiling assay for firefly luciferase inhibitor/activator using purifed enzyme and Km concentrations of substrates (counterscreen for miR-21 project) | Luciferin 4-monooxygenase (Photinus pyralis), P08659 | purified FLuc, Km substrates, luminescence inhibition | Potency, µM (titrated, usually from 57.5 µM), inactives show at the top dose activity change, negative = inhibition, usual class: inhibitors | 360,000 tested, 6.9% active;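 note: plate controls were vehicle for no effect and reference inhibitor for full effect; nearly all actives have a fitted effect of over 55% in size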
Target sequence (P08659 whole entry, looked up): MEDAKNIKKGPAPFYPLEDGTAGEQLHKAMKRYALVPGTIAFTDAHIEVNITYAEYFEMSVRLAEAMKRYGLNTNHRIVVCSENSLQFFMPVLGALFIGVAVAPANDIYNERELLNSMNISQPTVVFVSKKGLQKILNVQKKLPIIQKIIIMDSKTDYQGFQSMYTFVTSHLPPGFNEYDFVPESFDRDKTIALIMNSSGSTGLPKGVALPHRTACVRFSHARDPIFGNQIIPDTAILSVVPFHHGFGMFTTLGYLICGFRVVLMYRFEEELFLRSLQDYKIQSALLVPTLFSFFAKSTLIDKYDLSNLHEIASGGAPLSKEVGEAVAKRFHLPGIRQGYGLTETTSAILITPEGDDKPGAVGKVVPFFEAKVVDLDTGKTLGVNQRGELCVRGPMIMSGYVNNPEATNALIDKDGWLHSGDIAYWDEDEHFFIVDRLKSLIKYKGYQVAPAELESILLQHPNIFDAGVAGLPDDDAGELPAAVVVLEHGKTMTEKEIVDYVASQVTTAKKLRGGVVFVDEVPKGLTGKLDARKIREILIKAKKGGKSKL
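Purified P. pyralis luciferase, 10 nM final, with Km-level 10 uM D-luciferin and 10 uM ATP in 50 mM Tris acetate pH 7.5, 10 mM Mg acetate, 0.01% Tween-20, 0.05% BSA; 6-point qHTS titration about 60 µM downward; luminescence read.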
* hit, by the source's call; [ ] = dose if it differs, or a comment. An excerpt weighted towards active compounds, which were near 7.5% of everything screened. Calls come from the whole dose curve; as a rule, active = well fitted curve in the direction sought with a large enough effect; inconclusive = small, poorly fitted or top-dose-only effect, or another doubt; inactive = no such curve, though single readings can be large; an effect the other way counts as inactive or inconclusive. Potency is the fitted concentration of half-maximal effect.

What do the screens show for `CCN1C(=O)C(CC(=O)Nc2ccccc2)S/C1=N\c1ccccn1` (stereo not given)?
ELG1 genotox: 18.0%; Luc counter: 2.6%; NPC1 promoter act: -2.2%; Rab9 promoter act: -4.8%; SMN2 splice up: -9.1%; FLuc modulator: -0.6%

What do the screens show for `Cc1ccc(NC(=O)Nc2ccccc2C(N)=O)cc1`?
ELG1 genotox: 12.0%; NPC1 promoter act: 16.7%; Rab9 promoter act: 14.9%; FLuc modulator: 2.69µM*

Results for Cc1ccc(S(=O)(=O)N2CCCC(c3nc4c(nnn4Cc4ccc5c(c4)OCCO5)c(=O)[nH]3)C2)cc1 (stereo not given) ?
ELG1 genotox: 9.7%; NPC1 promoter act: 0.7%; Rab9 promoter act: -3.9%; FLuc modulator: -2.0%

How did Cc1ccc(/C=C/C(=O)NC2CCCCCCC2)o1 do in these assays?
ELG1 genotox: inconclusive; Luc counter: -0.2%; NPC1 promoter act: 27.6%; Rab9 promoter act: inconclusive; SMN2 splice up: inconclusive; FLuc modulator: 23.9µM*

What do the screens show for `O=c1c2ccccc2cnn1-c1ccc(Cl)nn1`?
ELG1 genotox: 11.2%; Luc counter: -4.6%; NPC1 promoter act: 10.9%; Rab9 promoter act: 16.3%; SMN2 splice up: -6.2%; FLuc modulator: -18.9%

What do the screens show for `COc1ccc(-c2noc(-c3ccc(NC(C)c4ccccc4)c([N+](=O)[O-])c3)n2)cc1OC` (stereo not given)?
FLuc modulator: 10.7µM*

Results for COc1ccc(NC(=O)N2CCN(Cc3nc4ccc(C)cc4o3)CC2)cc1OC ?
FLuc modulator: -2.5%

Results for COc1cccc(NC(=O)c2ccc3c(c2)N(C)CCS3)c1 ?
ELG1 genotox: inconclusive; NPC1 promoter act: 1.26µM*; Rab9 promoter act: 3.55µM*; FLuc modulator: 2.69µM*

What do the screens show for `COc1ccc(/C=N/OC(=O)Nc2ccccc2OC)cc1`?
ELG1 genotox: inconclusive; Luc counter: -10.2%; NPC1 promoter act: 0.8%; Rab9 promoter act: inconclusive; SMN2 splice up: 15.8µM*; FLuc modulator: 8.49µM*

Results for COc1ccccc1N1CCN(C(=O)CCCCCn2c(=O)[nH]c3ccsc3c2=O)CC1 ?
ELG1 genotox: -9.3%; Luc counter: 0.6%; NPC1 promoter act: -5.2%; Rab9 promoter act: 3.0%; SMN2 splice up: -13.0%; FLuc modulator: 5.2%

Results for O=C(C1CC(c2ccc(F)cc2)=NO1)N1CCCCC1 (stereo not given) ?
ELG1 genotox: inconclusive; Luc counter: -3.0%; NPC1 promoter act: 3.16µM*; Rab9 promoter act: inconclusive; SMN2 splice up: 28.2µM*; FLuc modulator: 15.1µM*

Results for C/C(=N\NC(=O)CSc1nc2ccccc2o1)c1ccc(O)cc1 ?
ELG1 genotox: 9.3%; Luc counter: 0.6%; NPC1 promoter act: 1.2%; Rab9 promoter act: 3.5%; SMN2 splice up: 10.5%; FLuc modulator: 16.9µM*

Results for O=C(Nc1nc(-c2ccccn2)cs1)C12CC3CC(CC(O)(C3)C1)C2 ?
ELG1 genotox: inconclusive; Luc counter: -3.4%; NPC1 promoter act: 2.24µM*; Rab9 promoter act: 3.16µM*; SMN2 splice up: 11.2µM*; FLuc modulator: 6.75µM*

What do the screens show for `Cc1ccccc1Nc1c(-c2c[nH]c3ccccc23)nc2cccc(C)n12`?
SMN2 splice up: 11.2µM*; FLuc modulator: 1.6%

Results for CCOc1cc2[nH]c(=O)n(CCCCC(=O)N3CCN(c4ccccc4)CC3)c(=O)c2cc1OCC ?
FLuc modulator: -4.1%

Results for COc1ccc(-n2ncc3c(=O)n(Cc4c(F)cccc4Cl)cnc32)cc1 ?
ELG1 genotox: inconclusive; Luc counter: 1.4%; NPC1 promoter act: 16.5%; Rab9 promoter act: inconclusive; FLuc modulator: inconclusive

What do the screens show for `Cc1ccc(NC(=O)c2cc(C)on2)cc1`?
ELG1 genotox: inconclusive; NPC1 promoter act: 1.41µM*; Rab9 promoter act: 1.41µM*; FLuc modulator: 6.75µM*

Results for CC(=O)c1sc(NC(=O)C=C(C)C)nc1C ?
ELG1 genotox: 18.4µM*; Luc counter: -24.6%; NPC1 promoter act: 18.7%; Rab9 promoter act: 28.3%; SMN2 splice up: 20µM*; FLuc modulator: inconclusive

How did CCn1c(=O)c2c(n3c(=S)[nH]nc13)-c1ccccc1CC21CCCCC1 do in these assays?
ELG1 genotox: 4.9%; Luc counter: 2.0%; NPC1 promoter act: -5.3%; Rab9 promoter act: 2.4%; SMN2 splice up: -17.9%; FLuc modulator: 15.1µM*

What do the screens show for `COc1ccc(NC(=O)C=C(C)C)cc1Cl`?
Luc counter: inconclusive; SMN2 splice up: 11.2µM*; FLuc modulator: 12µM*

What do the screens show for `COC(=O)c1cnn(-c2ccccc2)c1/C=N/NC(=S)Nc1ccc(Cl)cc1`?
ELG1 genotox: 3.1%; NPC1 promoter act: -2.3%; Rab9 promoter act: -11.0%; FLuc modulator: 0.7%

Results for CCN(CC(=O)Nc1ccc2c(c1)OCCO2)C(=O)/C=C/c1ccc(F)cc1 ?
ELG1 genotox: inconclusive; Luc counter: 1.0%; NPC1 promoter act: -0.2%; Rab9 promoter act: 27.3%; SMN2 splice up: 22.5%; FLuc modulator: 16.9µM*

Results for COc1ccccc1OCC(=O)Nc1ccc(S(=O)(=O)Nc2onc(C)c2C)cc1 ?
ELG1 genotox: 4.2%; NPC1 promoter act: -1.1%; Rab9 promoter act: 1.4%; FLuc modulator: 1.8%

What do the screens show for `CCOc1ccc(Nc2n[nH]c(=S)s2)cc1`?
ELG1 genotox: inconclusive; NPC1 promoter act: 2.51µM*; Rab9 promoter act: 1.78µM*; FLuc modulator: inconclusive

What do the screens show for `O=C1OC(c2ccccc2)=N/C1=C\C=C\c1ccco1`?
ELG1 genotox: -0.7%; Luc counter: -4.0%; NPC1 promoter act: -1.9%; Rab9 promoter act: 0.8%; FLuc modulator: 4.78µM*

Results for CCCCNc1c(-c2ccc(SC3CCCCC3)cc2)nc2ccccn12 ?
ELG1 genotox: 10.3µM*; NPC1 promoter act: 2.82µM*; Rab9 promoter act: 3.98µM*; FLuc modulator: 4.78µM*

How did CCCOc1ccc(Oc2nc(NCC(C)C)nc(N3CCOCC3)n2)nn1 do in these assays?
SMN2 splice up: -6.6%; FLuc modulator: 0.7%

What do the screens show for `Cc1cc(NC(=O)CSCC(=O)Nc2cccc(S(=O)(=O)N3CCCCCC3)c2)no1`?
ELG1 genotox: -3.9%; NPC1 promoter act: -7.5%; Rab9 promoter act: -4.6%; FLuc modulator: 4.6%

Results for O=c1oc2c(CN3CCOCC3)c(O)ccc2c2c1CCCC2 ?
ELG1 genotox: -14.0%; Luc counter: -4.6%; NPC1 promoter act: 23.3%; Rab9 promoter act: -2.0%; SMN2 splice up: -15.3%; FLuc modulator: 0.2%

Results for O=C(COC(=O)c1ccccc1Br)NC1CCCC1 ?
ELG1 genotox: inconclusive; NPC1 promoter act: 29.4%; Rab9 promoter act: 20.9%; FLuc modulator: 16.9µM*

What do the screens show for `COc1ccccc1C(=O)NCC(c1ccco1)N1CCc2ccccc21` (stereo not given)?
ELG1 genotox: -17.0%; NPC1 promoter act: -1.3%; Rab9 promoter act: -0.2%; FLuc modulator: 1.8%
